Source: PubChem BioAssay
USP17 inh = human USP17-like deubiquitinase inhibition; A8MUK1; purified USP17, Ub-rhodamine cleavage fluorescence, 3 h; inhibition, % at 50 µM; hit rate 6.5% among 47,000
USP28 block = inhibitors of human USP28 deubiquitinase; hit rate 3% among 47,000; Q96RU2; inhibition, % at 25 µM; purified USP28, Ub-rhodamine cleavage fluorescence, 30 min
USP30 inh = human USP30 deubiquitinase inhibition | hit rate 5.3% among 47,000 | AID 1645860 | purified USP30, Ub-rhodamine cleavage fluorescence | inhibition, % at 25 µM | Q70CQ3
Target sequence (Q70CQ3 whole entry, looked up): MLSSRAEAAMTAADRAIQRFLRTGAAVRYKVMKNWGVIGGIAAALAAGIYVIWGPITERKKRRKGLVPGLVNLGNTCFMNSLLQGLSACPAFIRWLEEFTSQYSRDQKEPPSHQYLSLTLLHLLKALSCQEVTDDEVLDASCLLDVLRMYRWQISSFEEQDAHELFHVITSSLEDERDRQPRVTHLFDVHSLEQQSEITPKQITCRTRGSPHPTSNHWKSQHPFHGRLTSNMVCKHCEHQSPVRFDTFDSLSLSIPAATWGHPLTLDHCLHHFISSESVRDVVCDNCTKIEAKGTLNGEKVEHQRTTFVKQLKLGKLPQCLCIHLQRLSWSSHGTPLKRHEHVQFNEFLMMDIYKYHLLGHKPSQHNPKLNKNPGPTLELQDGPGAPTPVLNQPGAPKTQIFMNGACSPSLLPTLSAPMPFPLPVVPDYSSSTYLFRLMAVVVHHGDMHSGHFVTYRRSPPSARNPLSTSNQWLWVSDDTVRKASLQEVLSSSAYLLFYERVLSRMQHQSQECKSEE
Active calls of the source: *; i = inactive; x = no result shown. Sampled rows, rich in hits. Any-hit rate of the full collection: about 11%. Cut-off read from the data, not from the text of the source: active = inhibition above about 30%; inactive = the rest.

SMILES	USP17 inh	USP28 block	USP30 inh
CCn1nc(CO)c2c1CCN(C(=O)c1ccc3c(c1)OCO3)C2	-29	3	2
O=C(CSc1cn(CC(=O)N2CCCCC2)c2ccccc12)NCCc1ccccc1	-13	-9	0
c1cnn(CC2CCCN2Cc2nc(-c3ccoc3)no2)c1 (configuration not stated)	x	-27	-104
COc1cccc(C(=O)[C@H]2[C@]3(C(=O)Nc4ccccc43)[C@@H]3CCCN3[C@@]23C(=O)Nc2ccccc23)c1	4	11	13
COc1ccccc1NC(=O)N1CCC2(CC1)Nc1ccccc1-n1cccc12	-12	2	-16
COC(=O)c1ccc(CSc2nnc(/C=C/c3ccccc3)o2)cc1	-1	-15	-4
Cc1c(Cl)cccc1NC(=O)CSc1nc2cn(C)nc2c(=O)n1CC1CC1	20	13	27
Cc1ccc(CNC(=O)c2ccc(N3C(=O)[C@@H]4Cc5ccccc5CN4C3=O)cc2)cc1	62*	11	49*
CCOc1ncccc1C(=O)N1CCC2(CC1)CO[C@@H]1c3cccc(OC)c3OC(C)(C)[C@H]1C2	5	10	10
CC(C)(C)OC(=O)NCc1ccc(C(=O)Nc2ccc(CN3CCOCC3)cc2)cc1	-6	-9	-26
O=C(NC1CCCCCC1)N1C[C@H]2C[C@H](C(=O)N3CCCC3)[C@@H](C1)O2	-31	3	-5
COc1cc(=O)c(C(=O)Nc2ccccc2)nn1-c1cccc(F)c1	-4	-7	9
c1ccc(-c2csc3nc(CN4CCCCC4)nc(Oc4ccc5c(c4)OCO5)c23)cc1	6	13	6
C=C(NC(=O)C(=C)NC(=O)c1ccc2c(n1)-c1coc(n1)C(=C)NC(=O)C(=C)NC(=O)c1nc(oc1C)C(=C)NC(=O)C(C(C)(C)O)NC(=O)C(=C)NC(=O)c1nc(oc1C)/C(=C\C)NC(=O)C(C(C)O)NC(=O)c1csc-2n1)C(N)=O (configuration not stated)	8	-20	-186
Cc1ccc(-c2cc(C(=O)NCC3CCCO3)[nH]n2)cc1C (configuration not stated)	-2	19	10
COc1ccc2c(c1)CC(NS(=O)(=O)c1ccc(C(C)=O)cc1)CO2 (configuration not stated)	-14	-8	-3
CC1(C)CS(=O)(=O)N(c2cccc(C(=O)NCCc3ccc(F)cc3)c2)C1=O	-4	-5	10
O=C(CSc1nnnn1-c1ccccc1)NC(C(=O)O)(c1ccccc1)c1ccccc1	7	-1	5
Cc1nc2c(c(=O)c3ccccc3n2C)c(=O)n1Cc1ccco1	12	15	-32
CCc1ccc(NC(=O)CCc2nc3cccnc3n2Cc2ccccc2)cc1	71*	57*	79*
CC(Sc1nnc(-c2ccccc2Br)o1)C(=O)Nc1cccc(Cl)c1 (configuration not stated)	22	23	43*
O=C(COc1ccc(-c2cnc3ccccc3n2)cc1)NC1CC1	-4	-3	9
Cc1ccc(S(=O)(=O)N2C(=O)CCC2C(=O)N2CCN(c3ccccc3F)CC2)cc1 (configuration not stated)	-8	5	-3
COc1ccc(CNC(=O)c2cccc(N3C(=O)N4CCc5c([nH]c6ccccc56)[C@@]4(C)C3=O)c2)cc1	0	-7	0
COc1ccccc1NC(=O)c1nn(-c2cccc(F)c2)c(OC)cc1=O	46*	18	76*
SMILES	USP17 inh	USP28 block	USP30 inh
COc1cc(O)c2c(c1)COC(=O)c1c(O)cc(C)cc1O2	5	13	9
CC(C)Cc1nnc(NC(=O)C2CCN(C(=O)c3ccccc3)CC2)s1	-13	3	10
CN1CCCN(C(=O)c2ncn3c(C4CCN(CC5CC5)CC4)ccnc23)CC1	-85	-80	-312
COc1ccc(CNC(=O)c2ccc3ncnc(N4CCOCC4)c3c2)cc1	12	13	25
NS(=O)(=O)c1cccc(NC(=O)COc2ccc3c(c2)CCC3)c1	11	28	14
O=C(Nc1ccc2nc3n(c(=O)c2c1)CCCC3)c1ccc(F)cc1Cl	-7	-2	-63
O=C(CSc1nnc(C2COc3ccccc3O2)o1)N1CCCc2ccccc21 (configuration not stated)	-18	16	27
Cc1ccc(NC(=O)c2ccc(N3CCCCC3)nn2)cc1F	3	0	i
CC(=O)N1C[C@H](Cc2ccccc2)n2c(nc3ccccc32)C[C@@H]1C	7	6	10
O=C(C1CCN(Cc2cccnc2)CC1)N1CCN(C(c2ccccc2)c2ccccc2)CC1	-1	6	-1
COc1ccc(CCNC(=O)COC(=O)c2ccc(N3CCCC3=O)cc2)cc1	84*	9	81*
Cc1nc2sc(C(=O)Nc3ccccc3Br)c(N)c2c(C)c1C	46*	33*	51*
COC(=O)c1ccccc1NC(=O)CSc1nnc(-c2ccc(C(C)(C)C)cc2)n1C1CCCC1	15	12	52*
COc1ccc(NC(=O)Cn2c(CS(=O)(=O)c3ccc(C)cc3)nc3ccccc32)cc1	24	2	51*
Cn1c(=O)n([C@@H](Cc2ccccc2)C(=O)NCc2ccc(F)cc2)c(=O)c2ccccc21	13	26	46*
CC(C)NC(=O)COc1ccccc1-c1nnc(-c2ccccc2)o1	30	21	50*
CC(C)(C)CC(=O)N1CCC(c2nc3c(nnn3Cc3ccccc3)c(=O)[nH]2)CC1	-6	-8	1
CSc1ccccc1C(=O)Nc1sc2c(c1C(N)=O)CCC(C)C2 (configuration not stated)	80*	12	-1
CCC(CC)CNC(=O)c1ncn2c1CN(CC1CC1)S(=O)(=O)c1ccccc1-2	1	1	6
Clc1cccc(-n2cc(-c3ccccc3)c3c(NCc4ccccn4)ncnc32)c1	70*	53*	75*
O=C(NCc1ccc(F)cc1)C(c1ccccc1)c1ccccc1	3	13	31*
Cc1cc2c(cc1S(=O)(=O)N1CCCC1)OCC(=O)N2Cc1noc(C2CCC2)n1	-13	-3	-18
Cc1nc(N2CCOCC2)nc2c1COCC21CCN(Cc2ccccc2F)C1 (configuration not stated)	-16	-20	-14
Cc1nc(C2CCCCN2Cc2cccnc2)nc2c1CCC(=O)N2Cc1ccccn1 (configuration not stated)	-14	-18	-26
CC(C)=CCC/C(C)=C/C[C@]1(O)C(=O)c2cc(O)cc(O)c2C(=O)[C@@]1(Cl)CC=C(C)C	50*	20	9
SMILES	USP17 inh	USP28 block	USP30 inh
Cn1ncc2c(=O)n(Cc3cccc(Cl)c3)cnc21	10	65*	26
O=C(CCCC1=NS(=O)(=O)c2ccccc2N1)Nc1ccc(Cl)c(Cl)c1	34*	13	17
Cc1cccc(NS(=O)(=O)c2ccc3c(c2)NC(=O)CCS3)c1C	10	19	27
Cc1cccc(N2CCN(C(=O)c3ccc(-c4cncnc4)nc3)CC2)c1	-24	-15	-35
O=[N+]([O-])c1ccc(N2CCc3ccccc32)cc1	-46	-48	-265
O=C(c1ccn[nH]1)N1CCC2(CC1)CNS(=O)(=O)c1ccccc1OC2	15	5	18
Cc1ccc(CNC(=O)Cn2cnc3c(cnn3-c3cccc(Cl)c3)c2=O)cc1	1	61*	9
COc1ccc(CCNC(=O)CN(c2cc(C)cc(C)c2)S(=O)(=O)c2c(C)noc2C)cc1OC	0	-10	47*
